# Experimental data reported in PubChem BioAssay (NCI).
# Where “and” joins values, the source holds several entries; their conditions need not be identical. Equal values may be shown once. This is part of a sample that, as a whole, favours compounds with a hit. Of some 83,000 tested, about 20% had one in any assay.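 96-well plates, one dose, 48 hours. Percent growth reported; active if below 10.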 Values without a mark were called inactive. Calls of active or inactive are those of the source.
# System: SK-MEL-2 melanoma
# Assay: NCI-60 one-dose screen, 48 h (100 = growth as untreated, 0 = no growth, -100 = all killed)
# Conditions: 10 µM unless noted
# Protocol: Growth inhibition of the SK-MEL-2 human tumor cell line is measured as a screen for anti-cancer activity. Cells are grown in 96 well plates and exposed to the test compound for 48 hours. Compounds are tested at a single concentration, which is 10^-5 M for most compounds. The reported endpoint is percent growth (GI% or GIPRCNT), where numbers from 0 - 100% represent growth inhibition, and numbers from -100% - 0 represent cell death. For example, a value of 40 represents 60% growth inhibition. A value of 0 means no net growth occurred over the course of the experiment. A value of -40 indicates 40% of cells at the beginning of the experiment died by the end of the experiment. A value of -100 means all cells are dead at the end of the experiment.
# NCI-60 Human Tumor Cell Lines Screen was performed using the standard one-dose NCI protocol, which is described in more detail at https://dtp.cancer.gov/discovery_development/nci-60/default.htm.
# Compounds with GIPRCNT values below 10 were considered active. Activity score was based on GIPRCNT using the following formula: […]
# Score is 0 for GIPRCNT values of 100 or above, 50 for GIPRCNT values of 0, and 100 for GIPRCNT values of -100.
row,SMILES,growth
1,CCOC(=O)c1ccc(C(=N)N)cc1,113%
2,CCCC(=O)Oc1ccc2ccccc2c1,104%
3,O=C1c2ccccc2C(c2ccccc2)C1c1ccccc1 (stereo not given),91.1%
4,O=C1c2cccnc2-c2ncccc21,122% [100 µM]
5,O=[N+]([O-])c1ccc(N/N=C/C2CCCCCC2)c([N+](=O)[O-])c1,105%
6,O=[N+]([O-])c1cccc(N=Cc2ccccc2)c1,104%
7,CCCCCc1cc[n+](CC(=O)c2ccccc2)cc1,101% and 104%
8,COc1ccc(CCl)c(C)c1OC,104%
9,O=C1C=CC(=O)N1Cc1ccco1,28.8%
10,CCOc1ccc(/C=C\C(=O)O)cc1,114%
11,O=[N+]([O-])c1ccc(N2CCN=N2)cc1,92.2%
12,COc1cc([C@@H]2c3cc4c(cc3[C@H](O)[C@H]3COC(=O)[C@@H]23)OCO4)cc(OC)c1OC,-23.7% (active)
13,CCc1ccccc1-n1[nH]c(C)c(C=N)c1=O,106%
14,O=C(c1ccc(Cl)cc1)C1C(c2ccccc2)C1[N+](=O)[O-] (stereo not given),106%
15,CC(=O)c1cccc(OC(=O)c2ccccc2)c1,88.9%
16,O=C(O)/C=C/C=C/c1ccccc1,104% and 115%
17,CS(=O)(=O)OCC1NC(=O)C(COS(C)(=O)=O)NC1=O (stereo not given),75.4% and 89.1%
18,COc1ccc(COC=O)cc1,108%
19,CC(C)(C)C1=CC(=O)C(C(C)(C)C)=CC1=O,95.2% and 94.5%
20,N#Cc1ccc(/C=C/C(=O)c2ccccc2)cc1,90.7%

row,SMILES,growth
1,Clc1ccc(/C=C/c2ccc3ccccc3n2)cc1,10.7% and 89.2%
2,C/C=C/C(=O)OCCCCCCCCCCCC,94.3%
3,CCOCCC(=O)O,109%
4,COc1ccc2oc3c(ccc[n+]3C)c(=O)c2c1,99.6%
5,S=c1nc[nH]c2nc[nH]c12,54.6% [50 µM]
6,OCc1ccccc1F,26.3%
7,O=C(O)C1CSCN1 (stereo not given),110% and 84.4%
8,Cc1c(Cl)cc(Cl)c(N)c1Cl,104%
9,S=c1ccc2ccccc2[nH]1,97.9% and 97.2%
10,Cc1cc(NC(=O)NC(=O)c2ccccc2N(C)C)ccc1Oc1ncc(Br)cn1,48% and 60.5%
11,O=C(O)c1cccc(Br)c1,105%
12,Cc1ccc(N)cc1S(=O)(=O)O,120%
13,CCOC(=N)c1ccc(C(=N)OCC)cc1,103%
14,Cc1cc(-c2ccc(N=Nc3c(C)nn(-c4ccc(S(=O)(=O)O)cc4)c3O)c(C)c2)ccc1N=Nc1ccc(O)c(C(=O)O)c1,73%
15,N#Cc1c[nH]n2ccnc12,105%
16,CN(C)C(=N)N=C(N)N,106% and 25.1%
17,COC(=O)C(Cc1cn(C(C)=O)c2ccccc12)P(=O)(OC)OC (stereo not given),102%
18,Cc1cc(O)c(C(C)C)cc1N=O,103% and 111%
19,CNc1ccc(O)cc1,110% and 118%
20,N=C(N=C(N)N)N1CCOCC1,111% and 99.2%
